GDH-TPI counter-1: GDH-TPI coupling enzyme inhibitors, primary screen, artefact control for M. tuberculosis FBA inhibitor project, biochemical, absorbance, full deck; actives 1.2% (n = 360,000); AID 588335, 2011; GDH-TPI coupled enzyme counterscreen, NADH absorbance; inhibition, % at 4.8 µM; in the data active = inhibition above about 30%;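 note: 0% = DMSO wells and 100% = wells lacking the enzyme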
Y pestis TopoI: Yersinia pestis topoisomerase I inhibitors, primary screen, biochemical, cleavage product accumulation, plate reader, single point; activity, % at 10 µM; Y. pestis Topo-I cleavage product accumulation; actives 0.064% (n = 360,000); in the data active = activity above about 50%, passing the limit was not always enough
TcdB GH inh: TcdB glycohydrolase inhibitors, primary screen, biochemical, single point, plate reader. Toxin B (Clostridioides difficile), P18177. TcdB glycohydrolase enzymatic assay. inhibition, % at 9.99 µM. actives 0.24% (n = 350,000). AID 652162, 2013; in the data active = inhibition above about 10%
PrPC TRFRET: inhibitors of human cell surface prion protein PrPC, primary screen, cell-based, TR-FRET; Major prion protein (Homo sapiens), P04156; TR-FRET read-out; inhibition, % at 13.8 µM; actives 0.43% (n = 370,000); AID 720596, 2013; in the data active = inhibition above about 24%; note: 0% = median of the test wells and 100% = reference compound wells
Mtb FBA inh: Mtb FBA enzyme inhibitors, primary screen, biochemical, fluorescence, strain H37Rv | inhibition, % at 1 µM | actives 2.3% (n = 360,000) | purified M. tuberculosis FBA, fluorescence read-out;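 note: 0% = vehicle and 100% = reference inhibitor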
Target sequence (P9WQA3 whole entry, looked up): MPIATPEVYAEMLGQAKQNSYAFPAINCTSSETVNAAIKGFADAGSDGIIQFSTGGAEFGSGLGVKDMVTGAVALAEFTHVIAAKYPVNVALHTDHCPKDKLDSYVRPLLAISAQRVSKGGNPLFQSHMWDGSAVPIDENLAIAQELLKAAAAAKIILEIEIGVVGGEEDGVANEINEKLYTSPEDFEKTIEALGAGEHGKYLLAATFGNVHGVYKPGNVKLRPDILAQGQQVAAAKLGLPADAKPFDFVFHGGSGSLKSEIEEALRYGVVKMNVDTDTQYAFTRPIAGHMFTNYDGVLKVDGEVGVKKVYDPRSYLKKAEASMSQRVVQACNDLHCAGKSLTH
Mtb FBA inh conf: M. tuberculosis aldolase blockers, biochemical, fluorescence, strain H37Rv, confirmation | shares compounds with Mtb FBA inh | purified M. tuberculosis FBA, fluorescence read-out | inhibition, % at 1 µM | actives 78% (n = 5,600) | AID 651616, 2012;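 note: 0% = vehicle wells and 100% = reference inhibitor wells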
GDH-TPI counter-2: GDH-TPI coupling enzyme inhibitors, artefact control for M. tuberculosis FBA inhibitor project, biochemical, fluorescence, high throughput; inhibition, % at 1 µM; shares compounds with Mtb FBA inh; AID 652141, 2013; actives 81% (n = 5,600); GDH-TPI coupled enzyme counterscreen; in the data active = inhibition above about 10%
Active calls of the source: *; · = no result given; + = active, no number. In the library only some 3.2% were active in any assay of this set; here they are far more common. Cut-off read from the data, not from the text of the source, unless noted: active = inhibition above about 27%; inactive = the rest.

SMILES | GDH-TPI counter-1 | Y pestis TopoI | TcdB GH inh | PrPC TRFRET | Mtb FBA inh | Mtb FBA inh conf | GDH-TPI counter-2
CN(C(=O)C1CCCO1)c1nnc(-c2ccccn2)s1 (configuration not stated) | 10 | 4 | · | 4 | 68* | 160* | 146*
O=C(Nc1ccc(N2CCOCC2)cc1)C1CCN(S(=O)(=O)c2ccccc2F)CC1 | 3 | -7 | 0 | 10 | 37* | 26 | 19*
CC(C)Cn1cc(C(=O)N2CCC(C)CC2)c2c3ccccc3n(C)c2c1=O | 9 | 25 | -6 | 10 | 26 | · | ·
Cc1ccc(S(=O)(=O)Nc2ccc3c(c2)C(=O)N([C@H](C)CO)C[C@@H](C)[C@H](CN(C)C(=O)Nc2ccc4c(c2)OCO4)OCCCC[C@@H](C)O3)cc1 | · | · | 0 | · | · | · | ·
Cc1ccccc1S(=O)(=O)c1cc2ccccc2nc1N | 9 | -9 | 2 | 4 | 46* | + | +
Cc1cc(OC(C)C(=O)N[C@H](C(=O)O)c2ccccc2)c2c3c(c(=O)oc2c1)CCC3 (some centres not stated) | 3 | 0 | 1 | -6 | 108* | 144* | 105*
C=CCNc1nc(NCCCN2CCCC2=O)c2sc(-c3ccccc3)cc2n1 | 21 | 9 | 3 | -2 | 12 | · | ·
CCN1c2ccccc2-c2nc3ccccc3n2C1c1cccnc1 (configuration not stated) | 10 | 22 | · | -2 | 68* | 96* | 84*
Cc1ccc(C(O)c2ncc(-c3cccc4ccccc34)[nH]2)cc1F (configuration not stated) | 1 | -2 | 0 | -4 | 27* | 19 | 13*
COc1ccccc1NC(=O)Nc1ccc2c(c1)C(=O)N(C)C[C@H](OC)[C@@H](C)CN[C@@H](C)CO2 | · | · | 0 | · | · | · | ·
Cc1[nH]c2ccccc2c1/C=N/NC(=O)c1cccs1 | 16 | -29 | 6 | -7 | -3 | · | ·
COCC(=O)Nc1ccc2c(c1)OC[C@H](C)N(Cc1ccccn1)C[C@H](C)[C@@H](OC)CN(C)C2=O | · | · | 0 | · | · | · | ·
O=C(Nc1ccc(N2CCN(C(=O)c3ccco3)CC2)cc1)c1ccc(Br)cc1 | 8 | 0 | 0 | -7 | -1 | · | ·
Cc1ccc2nc3c(cc(C(=O)NCc4ccco4)c(=N)n3Cc3ccco3)c(=O)n2c1 | 14 | 0 | 0 | -25 | 42* | 49* | 36*
CCOC(=O)N(NC(=O)C(O)(C(C)C)C(C)C)c1ccccc1 | 7 | 0 | 0 | -8 | 101* | 47* | 55*
Cc1cc(O)ccc1-c1cccc2nccn12 | -3 | -2 | 0 | 3 | 49* | -4 | -3
CN(C)CCCNC(=O)C[C@@H]1CC[C@@H]2[C@@H](COc3ccc(NC(=O)NC4CCCC4)cc3C(=O)N2C)O1 | · | · | 0 | · | · | · | ·
COc1ccc(S(=O)(=O)Nc2nc3ccccc3nc2Nc2cccc(C(=O)O)c2)cc1 | 38* | -11 | 0 | -7 | 32* | + | +
CCCSc1ccccc1C(=O)N1CCN(C(=O)c2ccco2)CC1 | 12 | 7 | 1 | 9 | 55* | + | +
COc1ccc(C(C#N)N2CCCCC2)cc1OC (configuration not stated) | 3 | 8 | 0 | 1 | 0 | · | ·
CNc1cncc(-c2cc(OC)c(OC)c(OC)c2)n1 | 23 | 0 | 1 | -14 | 96* | + | +
CC1(C)Oc2ccc3ccc(=O)oc3c2C[C@H]1O[C@@H]1O[C@H](CO)[C@@H](O)[C@H](O)[C@H]1O | 11 | 4 | 0 | 0 | 55* | 22 | 12*
C[C@@H]1CN([C@H](C)CO)C(=O)c2cccc(N(C)C)c2O[C@@H]1CN(C)Cc1ccc(Oc2ccccc2)cc1 | · | · | -2 | · | · | · | ·
COCCCn1c(=N)c(C(=O)NCc2ccc3c(c2)OCO3)cc2c(=O)n3ccccc3nc21 | 1 | 1 | · | -57 | 7 | · | ·
O=Cc1cn(-c2ccccc2)nc1-c1cc2cc(O)ccc2oc1=O | 34* | 1 | · | -7 | 32* | 82* | 57*
CCCC(=O)Nc1ccc2c(c1)C(=O)N(C)C[C@H](OC)[C@@H](C)CN(Cc1ccccn1)[C@H](C)CO2 | · | · | -1 | · | · | · | ·
Cc1ccccc1C1N=C2Oc3ccccc3C=C2C(=O)N1 (configuration not stated) | · | · | 1 | -3 | 96* | 70* | 52*

Source: PubChem (several laboratories)
